Screening data: PubChem, several laboratories
A selection: hits, their analogues and other compounds. The true share with any hit is near 0.97%.
S1P3 antag-1 – blocks the human S1P3 receptor; Q99500; AID 485; inhibition, % at 4.98 µM; 170,000 compounds, 0.27% hits; CHO S1P3 NFAT-BLA reporter, FRET fluorescence, antagonist mode;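 active = inhibition above the plate cutoff, the mean inhibition of test wells on that plate plus 3 SD, cut at about 28% in these data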;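 note: cells challenged with S1P at its EC80 of 0.8 µM; blue over green emission ratio from cleaved BLA substrate after 4 h stimulation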
AI-2 QS mod – modulators of Vibrio harveyi AI-2 quorum sensing system. Vibrio harveyi JMH597 AI-2 luminescence/OD600 ratio, 9 h; hits give low values; strain lacks LuxN and CqsS sensors; 0 = neutral-control median. activity change, % at 7.5 µM. 300,000 compounds, 0.4% hits; in the data active = activity change below about -75%, passing the limit was not always enough;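 note: luminescence divided by OD600 gain over 9 h not by final OD600 alone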
S1P4 antag – antagonists of human S1P4 receptor. 220,000 compounds, 0.26% hits. S1P4-expressing cells, antagonist mode, reporter read-out. O95977. AID 1510. inhibition, % at 4.98 µM; in the data active = inhibition above about 29%
Target sequence (O95977 whole entry, looked up): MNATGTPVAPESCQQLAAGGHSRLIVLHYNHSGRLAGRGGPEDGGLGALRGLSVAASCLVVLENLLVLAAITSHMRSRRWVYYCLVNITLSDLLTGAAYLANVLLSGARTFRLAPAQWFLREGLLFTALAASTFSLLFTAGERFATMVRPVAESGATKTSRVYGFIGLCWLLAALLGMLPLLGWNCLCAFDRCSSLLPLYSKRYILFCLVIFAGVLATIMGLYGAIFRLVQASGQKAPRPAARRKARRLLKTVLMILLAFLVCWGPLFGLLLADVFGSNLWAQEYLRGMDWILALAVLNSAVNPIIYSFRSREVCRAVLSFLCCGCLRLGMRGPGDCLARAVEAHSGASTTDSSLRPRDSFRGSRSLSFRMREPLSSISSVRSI
Hsp70 act – switches on Hsp70 transcription; HeLa Hsp70 promoter luciferase reporter, luminescence; scaled: vehicle 0, proteasome-inhibitor control 100%; activation, % at 10 µM; 200,000 compounds, 0.04% hits; AID 1203;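 active = activation above the mean across all tested compounds plus 3 SD, cutoff set per campaign, cut at about 5.5% in these data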
S1P4 agonist – activates the human S1P4 receptor; S1P4-expressing cell line, agonist reporter assay; activation, % at 4.98 µM; 220,000 compounds, 0.35% hits; in the data active = activation above about 11%
S1P3 antag-2 – confirmation of human S1P3 receptor antagonists; shares compounds with S1P3 antag-1; CHO S1P3 NFAT-BLA reporter, FRET, antagonist mode; inhibition, % at 4.98 µM; 240 compounds, 30% hits; AID 1429;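 active = inhibition above the hit threshold that was computed for the earlier primary screen, cut at about 30% in these data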
Large screens that a line does not name were inactive (follow-up assays come after a bar, where shown).

CCC(C)N1C(=O)CN(C2CCCCCC2)C(=O)C1c1ccccc1F (stereo not drawn)	none
Cc1ccc(C2(C)NC(=O)N(CC(=O)Nc3ccc(S(=O)(=O)Nc4nccs4)cc3)C2=O)cc1 (stereo not drawn)	none (no result: S1P3 antag-1, S1P4 antag, Hsp70 act, S1P4 agonist)
CC1CCN(C(=O)CSC2=NS(=O)(=O)c3cc(F)ccc3N2)CC1	none (no result: S1P3 antag-1, S1P4 antag, Hsp70 act, S1P4 agonist)
COc1ccc(-n2c(SCC(=O)Nc3cc(C)on3)nc3c(c2=O)SCC3)cc1	none
CSc1ccc(/C=C/c2cc(=O)c3ccccc3[nH]2)cc1	S1P3 antag-1 30 | S1P3 antag-2 inactive
CCOC(=O)c1ccccc1-c1cn2cc(Cl)ccc2n1	none
CC(C)[C@H](NC(=O)c1ccccc1)C(=O)OCC(=O)c1ccc(S(=O)(=O)N2CCCCC2)cc1	none (no result: S1P3 antag-1, S1P4 antag, Hsp70 act, S1P4 agonist)
CCN(CC)S(=O)(=O)c1cccc(C(=O)NC(C)C(c2cccs2)N2CCCC2)c1 (stereo not drawn)	S1P3 antag-1 29 | S1P3 antag-2 inactive
O=C1c2cccc3c(N4CCCCC4)ccc(c23)C(=O)N1c1ccccc1O	S1P3 antag-1 48 | S1P3 antag-2 33
O=C(c1ccccc1)c1ccc2c(c1)OCCOCCOCCOCCO2	S1P3 antag-1 29 (no result: Hsp70 act) | S1P3 antag-2 inactive
c1cncc(-c2nnc(SCc3nc4ccccc4[nH]3)o2)c1	none
Cc1ccn2cc(C(=O)NCc3ccco3)nc2c1	S1P3 antag-1 30 | S1P3 antag-2 inactive
Cc1ccc2nc(C)c3c(c2c1)COC3	S1P3 antag-1 30 | S1P3 antag-2 inactive
CC1CCN(C(=O)c2cc(-c3ccco3)on2)CC1	none (no result: S1P3 antag-1, S1P4 antag, Hsp70 act, S1P4 agonist)
O=C(N/N=C/c1cn(-c2ccccc2)nc1-c1cc2ccccc2o1)c1c[nH]c2ccccc12	S1P3 antag-1 31 | S1P3 antag-2 inactive
Nc1ccc(S(=O)(=O)NC(Cc2ccccc2)C(=O)O)cc1 (stereo not drawn)	none (no result: S1P3 antag-1, S1P4 antag, Hsp70 act, S1P4 agonist)
Cc1sc(NC(=O)C2C3CCC(O3)C2C(=O)O)nc1-c1ccc(CC(C)C)cc1 (stereo not drawn)	S1P3 antag-1 106 | S1P3 antag-2 inactive
O=C(CCn1cnnn1)Nc1ccccc1	none
O=C(COC(=O)c1cnc(Cl)c(Cl)c1)NCCC1=CCCCC1	S1P3 antag-1 33 | S1P3 antag-2 inactive
COc1cccc(OC)c1C(=O)Nc1nc2cc3c(cc2s1)OCO3	S1P3 antag-1 33 (no result: Hsp70 act) | S1P3 antag-2 inactive
Cc1[nH]c2ccccc2c1/C=N/Nc1ccc([N+](=O)[O-])cc1	S1P3 antag-1 40 | S1P3 antag-2 inactive
Cc1ccc(S(=O)(=O)Oc2ccccc2/C=N/N=C(N)N)cc1	S1P3 antag-1 36 | S1P3 antag-2 inactive
CNC(=O)CS(=O)(=O)CC(=O)Nc1cc(OC(C)C)c(Cl)cc1Cl	none
COc1ccc(OC(=O)COc2ccc(Cl)cc2)cc1	none (no result: S1P3 antag-1, S1P4 antag, Hsp70 act, S1P4 agonist)
CCCCSc1nnc(CSc2ncccn2)n1C	S1P3 antag-1 29 | S1P3 antag-2 inactive
Cc1cc(C)n2nc(C(=O)NCc3ccco3)cc2n1	none
CC(C(=O)Nc1cccc(Br)c1)c1ccc([N+](=O)[O-])cc1 (stereo not drawn)	S1P3 antag-1 30 | S1P3 antag-2 inactive
Cc1cc(S(=O)(=O)NCc2cccs2)ccc1-n1cnnn1	S1P3 antag-1 30 | S1P3 antag-2 inactive
CC(C)c1ccc(NCCC(=O)c2cccs2)cc1	S1P3 antag-1 30 | S1P3 antag-2 inactive
O=C(COC(=O)CCCOc1ccc(Cl)cc1Cl)Nc1cccc(Cl)c1	S1P3 antag-1 43 | S1P3 antag-2 inactive
COc1c(F)c(F)c(C(=O)Nc2ccc(-c3nc4ccccc4[nH]3)cc2)c(F)c1F	S1P3 antag-1 28 | S1P3 antag-2 inactive
COc1cc(OC)cc(C(=O)NNc2nc3cc4c(cc3s2)OCO4)c1	none
Nc1ccc2nc3c(=O)n(C4CCCCC4)c(=O)[nH]c3nc2c1	S1P3 antag-1 30 (no result: Hsp70 act) | S1P3 antag-2 inactive
CCn1c(=O)c2cc(C(=O)N(C)c3ccc(OC)cc3OC)sc2c2ccccc21	none (no result: Hsp70 act)
O=NN(CCc1ccncc1)c1ccc(OCc2ccccc2)cc1	S1P3 antag-1 33 | S1P3 antag-2 inactive
CC(Oc1ccccc1Cl)C(=O)N1CCCN(C)CC1 (stereo not drawn)	none (no result: S1P3 antag-1, S1P4 antag, Hsp70 act, S1P4 agonist)
O=C(c1ccc(F)cc1)c1cc2ccc(O)cc2oc1=O	none (no result: S1P3 antag-1, S1P4 antag, Hsp70 act, S1P4 agonist)
O=S(=O)(Nc1ccc(S(=O)(=O)Nc2ccccc2)cc1)c1ccccc1	none (no result: S1P3 antag-1)
CCc1ccc(/C=C\C(=O)N2CCCC2)cc1	none (no result: S1P3 antag-1, S1P4 antag, Hsp70 act, S1P4 agonist)
CC(Oc1ccccc1Cl)C(=O)N1CCOCC1 (stereo not drawn)	S1P3 antag-1 46 | S1P3 antag-2 inactive
